Screening results (PubChem)
Hits are enriched below; roughly 4.3% of the tested compounds scored in any of these assays.
PfHsp40 rescue = restores yeast growth despite PfHsp40 toxicity; S. cerevisiae expressing PfHsp40, growth rescue, ATP luminescence; growth rescue, % at 12.5 µM; actives 0.68% (n = 340,000); AID 504582; in the data active = growth rescue above about 28%, passing the limit was not always enough; inconclusive = no clear call, values can overlap the other calls;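 note: yeast W303a lacking pdr1 and pdr3 grown in galactose medium; growth measured after three days at 30 °C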
BoNT F protease = blocks Botulinum neurotoxin F light chain protease | actives 0.22% (n = 360,000) | inhibition, % at 10 µM | AID 588497 | Multiplex microsphere protease cleavage assay, flow cytometry; in the data active = inhibition above about 35%, passing the limit was not always enough; inconclusive = no clear call, values can overlap the other calls
MazEF act = increases E. coli MazEF RNase cleavage of RNA; AID 504720; actives 0.32% (n = 350,000); P0AE70; FAM/BHQ RNA-DNA oligo cleavage fluorescence, 5 h; activation, % at 20 µM; in the data active = activation above about 50%
BoNT-A LC inh2 = inhibitors of Botulinum neurotoxin A light chain protease. multiplex microsphere protease substrate cleavage, flow cytometry. inhibition, % at 10 µM. actives 0.17% (n = 360,000). AID 588499
Autofluor counter = compound fluorescence in toxin protease inhibitor counterscreen; compound autofluorescence counterscreen, microsphere flow cytometry; hits give high values; fluorescence intensity (test concentration not listed); actives 3.1% (n = 360,000); in the data active = fluorescence intensity above about 16000; inconclusive = no clear call, values can overlap the other calls
Anthrax LF prot = anthrax lethal factor protease inhibition; AID 588501; multiplex microsphere protease cleavage assay, LF; actives 0.12% (n = 360,000); P15917; inhibition, % at 10 µM
A number is an active result; – = inactive; ? = inconclusive; · = no result shown. Cut-off read from the data, not from the text of the source, unless noted: active = inhibition above about 30%; inconclusive = no clear call, values can overlap the other calls; inactive = below that.

SMILES | PfHsp40 rescue | BoNT F protease | MazEF act | BoNT-A LC inh2 | Autofluor counter | Anthrax LF prot
COc1ccc(/C=N/Nc2cc(C)nc(-n3nc(C)cc3C)n2)cc1 | 272 | – | – | – | – | –
CCC1(CC)Cc2ccccc2-c2nc(NCCO)[nH]c(=O)c21 | – | – | – | – | 20997 | –
CCc1nc(SCc2cccnc2)c2c(=O)n(C)c(=O)n(C)c2n1 | – | – | – | – | – | –
O=c1c2nnn(Cc3ccc(Cl)cc3)c2ncn1Cc1ccc(F)cc1 | – | – | – | – | 22862 | –
COC(=O)CC1(C(=O)OC)Nc2cc(Cl)c(Cl)cc2S(=O)(=O)N1O (stereo not drawn) | · | – | 123 | – | – | –
Cc1ccc(C(=O)N2CCSCC2)cc1 | – | – | – | – | 20353 | –
COc1cccc(NC(=O)C2(C)CCCN2C(=O)C(C)C)c1OC (stereo not drawn) | · | – | · | – | – | –
O=C(NCc1cccnc1)c1cc2ccccc2oc1=O | – | – | – | – | 22899 | –
NNc1nc2c(F)cc(F)cc2s1 | – | – | – | – | – | –
COc1ccc(Oc2ncc(CN3CCN(c4ccccc4)CC3)s2)cc1 | – | ? | – | – | ? | –
COc1ccc(CN2CC(=O)N3[C@H]4c5ccccc5OC[C@@H]4[C@H](c4ccccc4)[C@]3(C)C2=O)cc1 | – | – | 52.0 | – | – | –
COc1cc(NC(=O)C2CC(c3cccc(Br)c3)=NO2)cc(OC)c1OC (stereo not drawn) | – | – | – | – | – | –
Cc1cccc(OCCOC(=O)C2CCN(S(=O)(=O)c3cccs3)CC2)c1 | 102 | – | – | – | – | –
COc1cccc(N2CCN(C(=O)CN3C(=O)NC(C)(c4ccc5ccccc5c4)C3=O)CC2)c1 (stereo not drawn) | – | – | – | – | – | –
COc1ccccc1-n1c([S-])c(C(=O)Nc2ccccc2C(F)(F)F)[n+]2ccc(C(=O)NCCO)cc12 | – | – | – | 36.5 | – | –
COC(=O)c1sc2ccccc2c1NC(=O)c1ccc(S(=O)(=O)N2CC(C)CC(C)C2)cc1 (stereo not drawn) | – | – | – | – | – | –
Cc1ccc(OCC(=O)N(C)CCc2ccccn2)cc1 | – | – | – | ? | 24016 | –
COc1ccc(CNc2oc(C)nc2C#N)cc1 | – | – | – | ? | 20862 | –
CCCCn1c(SCC(=O)Nc2nnc(CC)s2)nc2ccccc2c1=O | – | – | – | ? | 22336 | –
O=c1cc2oc3cc(O)c(O)cc3c(-c3ccccc3O)c-2cc1O | – | – | – | – | – | –
CNC(=O)COC(=O)c1nc(-n2nc(C)cc2C)ccc1Cl | – | – | – | – | 24164 | –
CCOc1ccccc1C(=O)Nc1ccccc1C(N)=O | – | – | – | ? | 23043 | –
CCN1c2ccccc2NC2C1C(C(C)=O)C(=O)N2c1ccc(Cl)cc1 (stereo not drawn) | – | – | – | – | 19587 | –
Cc1nn(-c2ccc(F)cc2)c(Cl)c1C(=O)N(C)CC(=O)Nc1cccc(F)c1 | – | · | – | · | · | ·
Cc1cc2nc(-c3ccco3)c(Cc3cccc(Cl)c3)n2c(C)c1Br | · | – | · | – | – | –
SMILES | PfHsp40 rescue | BoNT F protease | MazEF act | BoNT-A LC inh2 | Autofluor counter | Anthrax LF prot
CC(C)[C@H](NC(=O)NCc1ccc(F)cc1)C(=O)O | – | – | – | – | – | –
Cc1ncsc1C(=O)N1N=C2/C(=C/c3ccc(N4CCOCC4)cc3)CCCC2C1c1ccc(N2CCOCC2)cc1 (stereo not drawn) | – | – | – | – | 24267 | –
COc1ccccc1NC(=O)c1oc2ccccc2c1NC(=O)c1cc(OC)c(OC)c(OC)c1 | – | – | – | – | – | –
O=c1[nH]c(CO)nc2c1oc1ccccc12 | ? | – | – | – | – | –
CC(C)(C)OC(=O)N1CC(O)CC1C(=O)OCC(=O)c1ccc(Cl)cc1 (stereo not drawn) | – | – | – | – | 20684 | –
O=C(O)/C(=C\c1ccc(-c2ccc(F)cc2)o1)c1ccccc1 | 37 | – | – | – | – | –
CC1(C)CC(=O)C(C(c2ccc(F)cc2)C2C(=O)CC(C)(C)CC2=O)C(=O)C1 | – | – | – | – | – | –
COCCn1cc(C(=S)N2CCCCC2)c2ccccc21 | – | – | – | – | – | –
O=C(NC1CCCCC1)c1sc(N2CCOCC2)nc1-c1ccccc1 | – | – | – | – | – | –
Cn1c(SCc2ccc([N+](=O)[O-])cc2)nnc1-c1ccncc1 | – | – | – | – | – | –
CCOC(=O)c1c(-c2ccccc2)nc2ccc(C)cn12 | 207 | – | – | ? | 19967 | –
O=C(CCCC(=O)OCC(Cl)=C(Cl)Cl)Nc1cccc(F)c1 | – | – | – | – | 22287 | –
CCOC(=O)C1=C(C)Nc2ccccc2N=C1N | – | – | – | – | – | –
CCCn1c(CN2CCN(C(=O)OCC)CC2)nc2cc(NC(C)=O)ccc21 | – | – | – | – | – | –
O=C(CN1C(=O)CC(c2ccco2)Sc2ccccc21)NCc1ccc2c(c1)OCO2 (stereo not drawn) | – | – | – | – | 23277 | –
COc1ccc(-n2cccc2C=O)cc1OC | – | – | – | ? | 22117 | –
O=C(/C=C/c1ccccc1)c1ccccc1 | – | – | – | – | – | –
CCn1c(=O)cc(SCC(=O)NCCCN2CCN(c3ccccc3F)CC2)c2ccccc21 | – | – | – | – | 20693 | –
CC(C)[C@H]1C=C(C(=O)O)O[C@@H](OCCCCO)C1 | 55.9 | – | – | – | – | –
CC(=O)Nc1nonc1NC(=O)CSc1ncn[nH]1 | – | – | – | – | 21267 | –
CCOC(=O)C(=CNc1cc(C)nn1-c1ccccc1)C(=O)OCC | – | – | – | ? | 21382 | –
CCCCNC(=O)CC(C(=O)N1CCc2ccccc21)n1ccnc1 (stereo not drawn) | – | – | – | – | – | –
CCOC(=O)Cn1c(=O)oc2cc(S(=O)(=O)Nc3cc(OCC)ccc3OCC)ccc21 | – | – | – | ? | 16486 | –
COc1ccc(S(=O)(=O)Nc2ccccc2SC)cc1C | – | – | – | – | 23520 | –
COc1ccc2c(=O)cc(-c3ccncc3)oc2c1OC | – | – | – | – | – | –
SMILES | PfHsp40 rescue | BoNT F protease | MazEF act | BoNT-A LC inh2 | Autofluor counter | Anthrax LF prot
COc1ccc(/C=N/Nc2ccc([N+](=O)[O-])cc2)cc1O | 42 | – | – | – | – | –
COc1ccc(NC(=O)c2ccccc2O)c(OC)c1 | – | – | – | – | 18765 | –
Cc1ccc(NC(=O)c2ccc(OC(F)F)cc2)cc1S(=O)(=O)N(C)C | – | – | – | – | – | –
CS(=O)(=O)N(CC(=O)Nc1ccccc1Sc1ccccc1)C1CCCCC1 | – | – | – | ? | 22169 | –
CS(=O)(=O)c1ccc2nc(NC(=O)c3ccc(N4C(=O)CCC4=O)cc3)sc2c1 | · | · | – | · | · | ·
COc1ccc(CCNC(=O)CSc2ncn[nH]2)cc1 | – | – | – | – | 19819 | –
CCn1c(CSc2nc(C)cc(C)n2)nnc1SCC(=O)Nc1nc(-c2ccccc2)cs1 | – | – | – | – | 16261 | –
